According to PubChem BioAssay (Tox21):
Where “and” joins values, the source holds several entries; their conditions need not be identical. Equal values may be shown once. Records with an inconclusive call do not appear. A call without a number means that no potency is given here. Unmarked numbers belong to inactive results. Calls of active or inactive are those of the source. Calls come from the whole dose curve.

assay: qHTS assay for small molecule agonists of the p53 signaling pathway (AID 651631); settings: HCT-116 p53RE-bla reporter, beta-lactamase FRET ratio, 16 h; series mostly up to 73.3 µM; activation: at the top concentration; note: nearly all actives have a fitted effect of over 15% in size
Method in brief: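 Stably transfected HCT-116 cells (beta-lactamase behind p53 response elements) get compounds after a 5 h settling period; 16 h later at 37 °C, FRET substrate is loaded and fluorescence read after 2 h.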
Potency is the fitted concentration of half-maximal effect.

Structure (SMILES)	Potency	activation
Nc1ncn([C@@H]2O[C@H](CO)[C@@H](O)[C@H]2O)c(=O)n1	2.11 µM (active) and 4.86 µM (active)	–
OC1CCCCCCCCCCC1	inactive	–
O=CCc1ccccc1	inactive	–
Nc1ccc(Cl)cc1Cl	–	-2.93%
COC(=O)c1ccccc1	inactive	–
CCC(C)(O)CCCC(C)C (centres undefined)	inactive	–
Cc1ncc[nH]1	inactive	–
CC(C)OC=O	inactive	–
c1ccc2c(c1)c1cccc3ccc4cccc2c4c31	60.7 µM (active)	–
Brc1cc(Oc2cc(Br)c(Br)c(Br)c2Br)c(Br)c(Br)c1Br	–	3.16%
CCCCC(CC)COC(=O)c1ccc(N(C)C)cc1 (centres undefined)	inactive	–
CC(=O)CC/C=C(\C)CCC=C(C)C	inactive	–
O=C1c2cccc(O)c2C(=O)c2c(O)cccc21	19.5 µM (active)	–
CN(C)c1nc(N(C)C)nc(N(C)C)n1	inactive	–
O=C=Nc1ccc(Cc2ccc(N=C=O)cc2)cc1	–	2.78%
CCCCOCCOCCO	–	3.17%
CC(=O)Oc1ccccc1C(=O)Nc1ncc([N+](=O)[O-])s1	5.96 µM (active)	–
CN(C)CCN(Cc1cccs1)c1ccccn1	–	1.8%
CCOCCOCCO	inactive	–
CC(C)Oc1ccc2c(=O)c(-c3ccccc3)coc2c1	inactive	–

Structure (SMILES)	Potency	activation
CC(C)=CCCC(C)CCO (centres undefined)	inactive	–
O=S(=O)(O)c1ccc(O)cc1	inactive	–
Nc1ncnc2nc[nH]c12	–	3.47%
CC(CCC(=O)O)(c1ccc(O)cc1)c1ccc(O)cc1	–	-1.19%
O=C(Nc1ccc(Cl)cc1)Nc1ccc(Cl)c(Cl)c1	7.5 µM (active) and 5.42 µM (active) and 15.4 µM (active)	–
O=CCCCC=O	29.8 µM (active) and 33.2 µM (active) and 61.1 µM (active)	–
c1ccc2c(c1)Oc1ccccc1S2	inactive	–
CCCCCCCCCCCO	–	-1.69% [at 95.1 µM]
CC(C)=CCC/C(C)=C\CO	inactive	–
C[C@]12CCC(=O)C=C1CC[C@@H]1[C@@H]2C(=O)C[C@@]2(C)[C@H]1CC[C@]2(O)C(=O)CO	inactive	–
COc1ccc(C(=O)CC(=O)c2ccc(C(C)(C)C)cc2)cc1	–	-2.53%
Cc1ccc(C)c(O)c1C	inactive	–
CCC(C)OC(=O)c1ccc(O)cc1 (centres undefined)	–	2.68%
C[Si](C)(C)O[Si](C)(C)C	inactive	–
CC(C)OB(OC(C)C)OC(C)C	inactive	–
CCCCC(CC)COP(=O)(OCC(CC)CCCC)OCC(CC)CCCC (centres undefined)	–	-3.73% [at 95.1 µM]
CCC(C)CO (centres undefined)	inactive	–
O=C(Nc1ccc([N+](=O)[O-])cc1Cl)c1cc(Cl)ccc1O	298 nM (active) and 611 nM (active)	–
Cc1c(OCC(F)(F)F)ccnc1CS(=O)c1nc2ccccc2[nH]1 (centres undefined)	inactive	–
